# NPC1 prom act – NPC1 promoter activation; Huh7 NPC1 promoter luciferase reporter, 24 h; Potency, µM (top dose mostly 9.22 µM), for the others: at the highest dose activation, usual class: activators; actives 2.4% (n = 320,000); also: % of control where 0% means no effect; nearly all actives have a fitted effect of over 60% in size
#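 NPC1 promoter–luciferase Huh7 cells; 24 h compound; luminescence.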
# FLuc modulator – firefly luciferase modulation, counter-screen for miR-21 project. P08659. purified FLuc, Km substrates, luminescence inhibition. Potency, µM (series often up to 57.5 µM), for inactives: at the highest dose activity change, negative = inhibition, actives largely listed as inhibitors. actives 6.9% (n = 360,000). AID 588342;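 also: plate controls were vehicle for no effect and reference inhibitor for full effect; nearly all actives have a fitted effect of over 55% in size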
# Target sequence (P08659 whole entry, looked up): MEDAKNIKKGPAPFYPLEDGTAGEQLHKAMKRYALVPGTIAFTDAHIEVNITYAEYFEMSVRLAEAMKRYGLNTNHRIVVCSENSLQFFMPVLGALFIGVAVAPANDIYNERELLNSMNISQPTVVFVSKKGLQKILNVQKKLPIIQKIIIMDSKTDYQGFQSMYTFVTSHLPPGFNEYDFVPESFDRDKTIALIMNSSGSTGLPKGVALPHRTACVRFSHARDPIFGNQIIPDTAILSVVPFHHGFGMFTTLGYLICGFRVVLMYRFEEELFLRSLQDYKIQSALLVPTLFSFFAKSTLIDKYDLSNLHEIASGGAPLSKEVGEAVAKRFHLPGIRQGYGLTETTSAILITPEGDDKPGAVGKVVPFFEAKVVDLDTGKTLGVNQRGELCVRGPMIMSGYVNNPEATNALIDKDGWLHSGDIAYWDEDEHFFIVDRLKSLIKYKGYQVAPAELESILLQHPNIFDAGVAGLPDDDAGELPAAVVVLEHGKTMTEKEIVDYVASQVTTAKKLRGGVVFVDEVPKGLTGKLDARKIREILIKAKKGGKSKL
#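 Purified P. pyralis luciferase (10nM final) with 10uM D-luciferin and 10uM ATP (Km levels) in 50mM Tris acetate pH 7.5, 10mM Mg acetate, 0.01% Tween-20, 0.05% BSA; qHTS 6-point titration, ~60 µM downward; luminescence read.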
# Rab9 promoter act – activates the Rab9 promoter; Huh7 Rab9 promoter-luciferase reporter, luminescence, 24 h; Potency, µM (titrated, usually from 9.22 µM), for the others: at the top dose activation, negative = inhibition, actives largely listed as activators; actives 2.8% (n = 320,000); AID 485297; also: % of control where 0% means no effect; nearly all actives have a fitted effect of over 60% in size
#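 Huh7 cells stably carrying Rab9 promoter–luciferase reporter, plated 1500 cells/well, compound added after 2 h and incubated 24 h at 37 °C; luciferase luminescence then read after 10 min with detection reagent.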
# SMN2 splice up – SMN2 splice variant enhancement | AID 1458 | actives 2.8% (n = 210,000) | Potency, µM (top dose mostly 46.1 µM), inactives show at the top dose activity change, positive = activation, most hits filed as activators | HEK293 SMN2-luciferase splicing reporter, luminescence, 30-36 h; also: % of control where 0% means no effect; nearly all actives have a fitted effect of over 55% in size
#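 HEK293 cells carry an SMN2 […]–luciferase reporter in which exon 7 inclusion puts luciferase in frame. Cells were plated 10-12 h before compound addition, then incubated 30-36 h at 37C. ONE-Glo luminescence was read; sodium butyrate at 4.5 mM final served as control.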
# ELG1 DNA repair – blocks ELG1-dependent DNA repair in HEK293T cells; HEK293T ELG1-luciferase reporter, luminescence, 16 h; DNA damage induced by 5-fluorouridine; Potency, µM (doses to about 46.1 µM), for inactives: at the highest dose activity change, negative = inhibition, hits mostly inhibitors; AID 504467; actives 2.3% (n = 330,000); also: % is scaled to controls: 0 for no effect and ±100 for the full control effect; nearly all actives have a fitted effect of over 55% in size
#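 HEK293T cells expressing luciferase-tagged ELG1 (2,000/well) received 5-Fluorouridine plus compound or DMSO for 16 hr at 37 °C. Luciferase was read by ONE-Glo luminescence after 30 min at room temperature.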
# ELG1 genotoxic – inducers of genotoxicity in HEK293T ELG1-luciferase cells. HEK293T ELG1-luciferase reporter, luminescence, 16 h. Potency, µM (doses to about 46 µM), for inactives: at the top dose activity change, positive = activation, actives largely listed as activators. actives 1.3% (n = 330,000); also: % of control where 0% means no effect; nearly all actives have a fitted effect of over 60% in size
#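 16 hr compound incubation (37 °C, 5% CO2) of HEK293T cells carrying luciferase-tagged ELG1; luciferase then measured by ONE-Glo luminescence after 30 min at RT.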
# * = called active by the depositor; ? = inconclusive; · = no result shown; [ ] = remark or other dose. Hits are enriched below; roughly 9.2% of the tested compounds scored in any of these assays. Calls follow the shape of the dose curve; as a rule, active = well fitted curve in the direction sought with a large enough effect; inconclusive = small, poorly fitted or top-dose-only effect, or another doubt; inactive = no such curve, though single readings can be large; an effect the other way counts as inactive or inconclusive. Potency is read from the fitted curve at half-maximal effect.
SMILES,NPC1 prom act,FLuc modulator,Rab9 promoter act,SMN2 splice up,ELG1 DNA repair,ELG1 genotoxic
Cc1cc(-n2c(C)cc(C(=O)COc3ccccc3[N+](=O)[O-])c2C)no1,0%,?,-1%,8%,-18%,6%
CCCCNS(=O)(=O)c1ccc2nc(-c3cccnc3)cc(C(=O)NCCCOC(C)C)c2c1,·,1%,·,·,·,·
COc1ccc(C(=O)N/N=C/c2ccc(OC)c(COc3ccccc3)c2)cc1,1%,-1%,1%,·,12%,3%
c1ccc2ncc(-n3cnnn3)cc2c1,7%,-4%,0%,-5%,-1%,10%
COc1c(F)c(F)c(C(=O)Nc2ccc(N3CCN(C(C)=O)CC3)c(Cl)c2)c(F)c1F,1%,-11%,-5%,-6%,23µM*,-14%
CCN(CCCNC(=O)CNC(=O)c1nn(-c2ccc(OC)c(OC)c2)c(=O)c2ccccc12)c1ccccc1,1%,-1%,-3%,·,10µM*,-9%
CC(C)(C)OC(=O)C[C@@H]1C/C=C\C[C@H](CC(=O)NCCO)C(=O)NC[C@H](c2ccccc2)OC1=O,·,·,·,·,22%,4%
Cc1ccc(C)c(CNC(=O)c2cnc3sc(N4CCCC4)nn3c2=O)c1,·,-7%,·,-3%,·,·
COc1ccc(C2/C=C\CN(S(=O)(=O)c3ccc(C)cc3)CC(=O)N2Cc2cccc(F)c2)cc1 (centres undefined),·,·,·,·,21µM*,-2%
Fc1ccc(N/N=C/c2cccnc2)c(F)c1,?,?,?,26%,?,?
CCN(CC)CCCn1c(-c2ccccc2)nc2c(N(CCOC)CCOC)nc(C)nc21,·,·,·,-6%,·,·
C/C(=N\Nc1ccc(C(=O)O)cc1)c1ccc(-n2ccnc2)cc1,2.5µM*,12µM*,4µM*,20µM*,?,?
CCCN1C(=O)/C(=C2\SC(N3CCCCC3)=NC2=O)c2ccccc21,1.3µM*,2.1µM*,2.8µM*,19%,?,10%
COc1ccc(C)cc1N1C(=N)/C(=C2/Nc3ccccc3S2)C(c2ccccc2)C1=O (centres undefined),0%,-7%,-2%,-18%,?,?
O=C(CSc1nccn1Cc1ccccc1)NCc1ccco1,·,-21%,·,·,·,·
CCN1CCN(c2ccc(NC(=O)c3ccco3)cc2)CC1,?,27µM*,?,·,?,?
O=C1C2C3C=CC(C3)C2C(=O)N1c1cccc(-c2nc3ccccc3o2)c1 (centres undefined),13%,3%,18%,?,10%,11%
CCc1nnc(NC(=O)CSc2ccc(-c3ccc(C)cc3)nn2)s1,?,2.4µM*,?,?,?,?
COCCN(C(=O)Cc1cccs1)C(C(=O)NC1CCCC1)c1cc(OC)c(OC)c(OC)c1 (centres undefined),?,4.8µM*,?,·,?,?
COC(=O)c1cc2c(cc1NC(=O)c1cnn(-c3ccc(C)cc3)c1-n1cccc1)OCO2,·,-2%,·,·,·,·
COc1cc(Br)cc(/C=C/c2ccc3cccc(O)c3n2)c1OC,-1%,?,2%[1.84 µM],·,-15%,-4%
COc1cc(-c2nnc(SCC(=O)Oc3ccc(C)cc3C)o2)cc(OC)c1OC,·,-11%,·,·,·,·
O=C(CSc1nc2ccsc2c(=O)n1NC(=O)c1ccccc1)Nc1nccs1,12%,-7%,25%,20µM*,?,7%
COc1ccc(O)c(C2=Nc3ccccc3N=C(c3ccccc3)C2)c1,4%,0%,0%,?,?,-12%
Cc1ccsc1/C=N/Nc1ncc(Cl)cc1Cl,2.8µM*,2.7µM*,?,?,?,?
SMILES,NPC1 prom act,FLuc modulator,Rab9 promoter act,SMN2 splice up,ELG1 DNA repair,ELG1 genotoxic
O=C(O)c1ccc(N/N=C/c2ccc(F)c(F)c2)cc1,0.32µM*,1.7µM*,0.32µM*,1.4µM*,?,5.2µM*
CSc1nc2ccsc2c(=O)n1-c1ccccn1,0%,2%,3%,15%,10%,4%
C[C@H](Cc1ccccc1)Nc1ncnc2c1ncn2[C@@H]1O[C@H](CO)[C@@H](O)[C@H]1O,-2%,-3%,13%,10%,?,13µM*
CCCc1cc(C(=O)Nc2cccc(C(C)=O)c2)no1,3.2µM*,?,?,15%,?,?
COc1cc(OC)c(OC)cc1/C=C1\CC(C)C/C(=C\c2cc(OC)c(OC)cc2OC)C1=O (centres undefined),-6%,3%,-8%,·,7.3µM*,-18%
CCc1nc(SCC(=O)N2CC(=O)Nc3ccccc32)c2c(C)c(C)sc2n1,1%,-15%,-2%,-14%,23µM*,-8%
O=C(CCc1nnc(CCCc2ccccc2)o1)NC(C1CC1)C1CC1,?,12µM*,2.8µM*,14µM*,?,21µM*
CC(C)c1ccc2oc(-c3ccc(Cl)c(NC(=O)c4cccs4)c3)nc2c1,·,2.1µM*,·,4%,·,·
O=C1NN(c2cccc(Br)c2)C(=O)/C1=C/c1cccs1,-1%,9.5µM*,5%,·,-10%,-1%
O=C(NCc1ccc(F)cc1)C1CCCN(c2nc3ccsc3c(=O)s2)C1 (centres undefined),1%,0%,-5%,-5%,-7%,0%
O=C(NCCCn1ccnc1)/C(=C/c1ccc(Cl)cc1)NC(=O)c1ccccc1,-3%,1%,1%,·,1%,-4%
COc1ccc(CN(C)CC(=O)Nc2sc3c(c2C#N)CCC3)cc1OC,-10%,5%,-4%,-57%,?,-3%
COc1ccc(/C=N/NC(=S)Nc2cccc(C(=O)O)c2)cc1,2µM*,1.7µM*,1.8µM*,13µM*,?,-6%
CC(=O)c1cccc(NC(=O)Nc2ccc3c(c2)CCC3)c1,?,2.4µM*,?,·,?,13%
Cc1nn(-c2ccccc2)c2c1C(c1cccs1)C(C#N)=C(N)O2 (centres undefined),2%,15µM*,-1%,-3%,?,-2%
Cc1cccc(S(=O)(=O)Nc2ccc(-c3nc4ccc(C)cc4s3)cc2)c1,2.8µM*,3µM*,2.8µM*,11µM*,?,?
CC(=O)c1ccc(N2CCN(C(=O)c3cc(-c4ccc5c(c4)OCO5)nc4ccccc34)CC2)cc1,6%,7.6µM*,11%,?,?,-11%
O=C(c1ccccc1)c1coc2ccc(O)c(Cl)c12,13%,?,14%,12%,?,?
O=C(Nc1ccc(F)c(F)c1)c1ccccc1,?,?,?,·,?,21µM*
CCOc1ccc(NC(=O)c2cc3c(s2)-c2ccccc2OC3)cc1,·,3%,·,-28%,·,·
Clc1ccccc1OCc1nc(-c2ccncc2)no1,2.8µM*,11µM*,2µM*,13µM*,?,?
Cc1cccc(NCc2nc3ccccc3n2C)c1,?,24µM*,3.2µM*,?,?,12µM*
